In PubChem BioAssay (NCI) one finds growth data, which are given here for eight molecules.

Some test systems named below: DU-145 prostate; K-562 leukemia; MALME-3M melanoma; MDA-MB-231 breast; RXF 393 renal; SF-268 CNS; SF-295 CNS; SF-539 CNS; UACC-257 melanoma; M14 melanoma; HCT-15 colon; HT29 colon; SNB-75 CNS; SNB-19 CNS; U251 CNS; PC-3 prostate; SK-MEL-5 melanoma; UACC-62 melanoma; SK-MEL-28 melanoma.
Experiment in all cases: NCI-60 one-dose screen, 48 h (100 = growth as untreated, 0 = no growth, -100 = all killed)
Holding throughout (settings): 10 µM unless noted

The structures appear in SMILES notation. This is part of a sample that, as a whole, favours compounds with a hit. Of some 83,000 tested, about 20% had one in any assay.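 How to read the values: 0–100, growth inhibition (40 = 60% inhibited); 0, no net growth; -100 to 0, cell death (-40 = 40% of starting cells died; -100 = all dead).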 A number with no mark means an inactive call. Active and inactive are the calls of the source. The calls were made as follows: active = growth percent below 10; inactive = the rest.

`COc1ccc2[nH]cc(-c3nc(N)nnc3-c3cn(C)c4ncccc34)c2c1`: the growth in the assay with DU-145 prostate is 83.9%; with K-562 leukemia, 21.6%; with MALME-3M melanoma it was 37.6%; with MDA-MB-231 breast, 43.4%; with RXF 393 renal it was 81.5%; in the assay on SF-268 CNS, 75.8%. Further, the growth in the assay on SF-295 CNS was 39.9%; in the assay with SF-539 CNS, 50.2%; in the assay on UACC-257 melanoma, 72.9%; in the assay with M14 melanoma it was 33.2%; with HCT-15 colon, 44.4%; with HT29 colon it was 35.6%. For the same molecule, the growth in the assay on SNB-75 CNS was 14.2%; with SNB-19 CNS it was 63.8%; in the assay on U251 CNS it was 60.1%; in the assay with PC-3 prostate, 68.4%; in the assay with SK-MEL-5 melanoma it was 31.2%; in the assay with UACC-62 melanoma, 37.7%. The growth in the assay with SK-MEL-28 melanoma was 62.3%.
Turning to `COc1cc2c(c(OC)c1OC)C(=O)CC(c1cccc(NC(=O)c3cc(NC(=O)[C@H](CO)NC(=O)OC(C)(C)C)ccc3Cl)c1)O2` (some centres not stated), the growth is 27.5% in the assay with DU-145 prostate; 12.7% in the assay with K-562 leukemia; 43.2% with MALME-3M melanoma; 6.43% (active) in the assay with MDA-MB-231 breast; 46.8% in the assay on RXF 393 renal; 45.4% in the assay on SF-268 CNS. The growth in the assay on SF-295 CNS was 37%; in the assay on SF-539 CNS it was 37%; in the assay with UACC-257 melanoma it was 26.9%; in the assay on M14 melanoma, 22.5%; in the assay with HCT-15 colon, 35.4%; with HT29 colon, 15.7%. For the same molecule, the growth in the assay with SNB-75 CNS was 54.8%; in the assay on SNB-19 CNS, 45%; in the assay with U251 CNS it was 25.4%; in the assay with PC-3 prostate, 28.1%; in the assay on SK-MEL-5 melanoma, 14.3%; in the assay on UACC-62 melanoma it was 40.2%. Besides, the growth in the assay on SK-MEL-28 melanoma was 21%.
On to `COc1cc2oc(-c3cccc(NC(=O)[C@H](Cc4ccccc4)NC(=O)OC(C)(C)C)c3)cc(=O)c2c(OC)c1OC`, for which the growth in the assay with DU-145 prostate is 35.7%; with K-562 leukemia, 23%; with MALME-3M melanoma, 35%; with MDA-MB-231 breast, 42.7%; in the assay with RXF 393 renal, 31%; in the assay with SF-268 CNS, 62%. For the same molecule, the growth in the assay with SF-295 CNS is 36.8%; in the assay on SF-539 CNS, 43.1%; with UACC-257 melanoma, 75.5%; with M14 melanoma, 51.7%; with HCT-15 colon, 17.4%; in the assay with HT29 colon it was 22.8%. The growth is 97.6% in the assay with SNB-75 CNS; 40% with SNB-19 CNS; 36.6% in the assay on U251 CNS; 39.7% with PC-3 prostate; 17.9% with SK-MEL-5 melanoma; 54.6% in the assay with UACC-62 melanoma. For the same molecule, in the assay with SK-MEL-28 melanoma, the growth was 49.9%.
For the molecule `CN(C)CCn1c2ccccc2c2nc3ccc([N+](=O)[O-])cc3nc21`, the growth is 7.7% (active) with DU-145 prostate; 8.19% (active) with K-562 leukemia; -14.4% (active) in the assay with MALME-3M melanoma; 5.52% (active) in the assay on MDA-MB-231 breast; 10.1% in the assay on RXF 393 renal; 24.7% in the assay on SF-268 CNS. Further, the growth in the assay on SF-295 CNS is 0.988% (active); in the assay with SF-539 CNS, -2.27% (active); in the assay on UACC-257 melanoma it was -13.2% (active); in the assay on M14 melanoma, 17.9%; in the assay with HCT-15 colon, 4.65% (active); in the assay on HT29 colon, -15.6% (active). The growth is 47.6% with SNB-75 CNS; 4.08% (active) with SNB-19 CNS; -8.94% (active) in the assay on U251 CNS; 19.9% in the assay on PC-3 prostate; -81% (active) in the assay on SK-MEL-5 melanoma; -25.5% (active) with UACC-62 melanoma. The growth with SK-MEL-28 melanoma was 8.67% (active).
Consider `COc1ccc2[nH]cc(-c3nnc(N)nc3-c3c[nH]c4ncc(Br)cc34)c2c1`, for which the growth in the assay on DU-145 prostate was 92.6%; in the assay on K-562 leukemia, 74.1%; with MALME-3M melanoma it was 92.5%; with MDA-MB-231 breast, 73.4%; with RXF 393 renal, 79.2%; with SF-268 CNS, 85.5%. The growth in the assay on SF-295 CNS was 82%; in the assay on SF-539 CNS, 70.7%; with UACC-257 melanoma, 127%; with M14 melanoma, 97.6%; in the assay with HCT-15 colon it was 90.8%; in the assay on HT29 colon, 96.7%. Moreover, the growth in the assay with SNB-75 CNS is 93.5%; in the assay with SNB-19 CNS it was 91%; in the assay with U251 CNS, 76.1%; in the assay with PC-3 prostate, 110%; with SK-MEL-5 melanoma, 91.1%; in the assay with UACC-62 melanoma it was 80.1%. Moreover, the growth in the assay on SK-MEL-28 melanoma is 98.9%.
In the case of `Cc1cc2nc3c4ccccc4n(CCNCCN(C)C)c3nc2cc1C`, the growth in the assay with DU-145 prostate was 17.2%; in the assay with K-562 leukemia it was 0.435% (active); in the assay on MALME-3M melanoma, -96.6% (active); with MDA-MB-231 breast, 1.93% (active); in the assay on RXF 393 renal, -34.7% (active); in the assay on SF-268 CNS, 42.5%. The growth in the assay on SF-295 CNS was 20.2%; with SF-539 CNS it was -79.8% (active); with UACC-257 melanoma, -72.8% (active); with M14 melanoma, -79.9% (active); in the assay with HCT-15 colon, 8.66% (active); in the assay with HT29 colon, -40.1% (active). Further, the growth was 43.4% in the assay with SNB-75 CNS; 35.3% with SNB-19 CNS; 36.5% in the assay with U251 CNS; 18.2% with PC-3 prostate; -88.9% (active) in the assay with SK-MEL-5 melanoma; -87.8% (active) with UACC-62 melanoma. Also, in the assay with SK-MEL-28 melanoma, the growth was -68.4% (active).
`C=C1CCC2C3(C)COC(c4ccc(F)cc4)OC3CCC2(C)C1CC(O)C1=CCOC1=O` (configuration not stated): the growth was 59.3% in the assay with DU-145 prostate; 15.2% with K-562 leukemia; 63.2% with MALME-3M melanoma; 53.5% in the assay with MDA-MB-231 breast; 35.7% with RXF 393 renal; 103% in the assay on SF-268 CNS. In addition, the growth in the assay with SF-295 CNS was 64.7%; in the assay with SF-539 CNS, 56.3%; with UACC-257 melanoma, 57.9%; in the assay with M14 melanoma, 24.7%; in the assay with HCT-15 colon, 1.99% (active); in the assay on HT29 colon, 27.8%. The growth with SNB-75 CNS was 60.4%; with SNB-19 CNS it was 76.4%; in the assay on U251 CNS, 59.6%; with PC-3 prostate, 37.6%; with SK-MEL-5 melanoma it was 21.9%; in the assay with UACC-62 melanoma, 47.9%. The growth in the assay on SK-MEL-28 melanoma is 41.4%.
Consider `Cn1cc(-c2nnc(N)nc2-c2c[nH]c3ccccc23)c2cccnc21`, for which the growth was 76.9% with DU-145 prostate; 15.7% with K-562 leukemia; 38.2% with MALME-3M melanoma; 48.5% with MDA-MB-231 breast; 71.1% in the assay on RXF 393 renal; 65.9% in the assay with SF-268 CNS. Besides, the growth was 32% with SF-295 CNS; 49.3% with SF-539 CNS; 62.3% with UACC-257 melanoma; 20.8% with M14 melanoma; 28.9% with HCT-15 colon; 17.2% in the assay with HT29 colon. Moreover, the growth with SNB-75 CNS was 28.5%; in the assay with SNB-19 CNS, 51.6%; with U251 CNS, 41.6%; in the assay with PC-3 prostate, 57.8%; with SK-MEL-5 melanoma it was 24.4%; with UACC-62 melanoma, 33.9%. Moreover, the growth with SK-MEL-28 melanoma was 55%.
